Records with an inconclusive call do not appear. Where a call stands in place of a potency, no number is given. Calls of active or inactive are those of the source. Unless noted, the call rests on the fitted dose curve.
Key:
[1] = P-glycoprotein substrates identified in KB-8-5-11 adenocarcinoma cell line, qHTS therapeutic library screen (AID 1346987; active means well fitted curve in the direction sought with a large enough effect; an effect the other way counts as inactive or inconclusive; further: nearly all actives have a fitted effect of over 65% in size; further: potency means the concentration at half of the fitted maximal effect)
Summary of the method: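 Steps: plate 500 KB-8-5-11 cells/well in DMEM + 10% FCS (colchicine removed); pin compounds in dose-response; incubate 72 h, 37 degree C, 5% CO2; add CellTiter-Glo, 5 min; read luminescence.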

[2] = Natriuretic polypeptide receptor (hNpr1) antagonism - Pilot counterscreen GloSensor control cell line (AID 1347045); further: potency means the concentration at half of the fitted maximal effect
Summary of the method: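 Luminescence was read before and 20 min after adding 50 uM SNP, which stimulates soluble guanylyl cyclase. The HEK293 cells expressing the GloSensor cGMP sensor had been preloaded with 2% reagent for 2 h and treated with compound.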

[3] = biological target: Atrial natriuretic peptide receptor 1 (Homo sapiens) (UniProt P16066); assay: Natriuretic polypeptide receptor (hNpr1) antagonism - Pilot screen (AID 1347049);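 further: agonist-evoked cGMP luminescence read 20 min after hNppA addition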; further: potency means the concentration at half of the fitted maximal effect
Sequence of Atrial natriuretic peptide receptor 1 (Homo sapiens) (P16066 whole entry, looked up): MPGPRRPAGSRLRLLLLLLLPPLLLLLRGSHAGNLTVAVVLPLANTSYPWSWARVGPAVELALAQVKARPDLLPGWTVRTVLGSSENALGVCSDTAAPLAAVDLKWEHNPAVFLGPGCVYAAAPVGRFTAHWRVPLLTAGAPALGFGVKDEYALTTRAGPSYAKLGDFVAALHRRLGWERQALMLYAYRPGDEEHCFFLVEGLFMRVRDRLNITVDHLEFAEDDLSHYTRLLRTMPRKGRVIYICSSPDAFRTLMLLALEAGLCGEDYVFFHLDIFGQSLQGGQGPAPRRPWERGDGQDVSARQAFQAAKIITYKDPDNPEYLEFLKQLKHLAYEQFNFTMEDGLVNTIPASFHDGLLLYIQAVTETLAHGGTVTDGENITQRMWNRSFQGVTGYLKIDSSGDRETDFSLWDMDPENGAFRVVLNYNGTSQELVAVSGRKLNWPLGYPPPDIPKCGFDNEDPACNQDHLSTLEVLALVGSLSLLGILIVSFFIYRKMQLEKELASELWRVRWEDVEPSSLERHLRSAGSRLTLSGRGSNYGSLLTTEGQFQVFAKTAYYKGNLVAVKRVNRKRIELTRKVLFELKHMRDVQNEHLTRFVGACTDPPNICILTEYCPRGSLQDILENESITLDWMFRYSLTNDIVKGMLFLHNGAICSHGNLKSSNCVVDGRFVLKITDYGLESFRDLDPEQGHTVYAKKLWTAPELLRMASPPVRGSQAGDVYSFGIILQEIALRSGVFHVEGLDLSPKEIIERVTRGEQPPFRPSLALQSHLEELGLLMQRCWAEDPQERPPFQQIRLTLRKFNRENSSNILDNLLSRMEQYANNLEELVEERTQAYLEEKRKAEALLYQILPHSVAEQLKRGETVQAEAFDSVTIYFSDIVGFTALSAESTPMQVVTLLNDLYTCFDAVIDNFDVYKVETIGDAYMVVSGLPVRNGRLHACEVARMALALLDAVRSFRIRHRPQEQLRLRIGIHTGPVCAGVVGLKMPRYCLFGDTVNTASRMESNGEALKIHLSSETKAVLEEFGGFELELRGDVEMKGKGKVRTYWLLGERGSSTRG
Summary of the method: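 Readout is cGMP-driven firefly luciferase luminescence in HEK293 cells carrying hNpr1 and a PDE5-domain GloSensor, read before and 20 min after 0.1 nM hNppA stimulation. Cells had 2% substrate reagent for 2 h and test compound for 30 min.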

[4] = biological target: Atrial natriuretic peptide receptor 2 (Homo sapiens) (UniProt P20594); assay: Natriuretic polypeptide receptor (hNpr2) antagonism - Pilot subtype selectivity assay (AID 1347050); further: potency means the concentration at half of the fitted maximal effect
Sequence of Atrial natriuretic peptide receptor 2 (Homo sapiens) (P20594 whole entry, looked up): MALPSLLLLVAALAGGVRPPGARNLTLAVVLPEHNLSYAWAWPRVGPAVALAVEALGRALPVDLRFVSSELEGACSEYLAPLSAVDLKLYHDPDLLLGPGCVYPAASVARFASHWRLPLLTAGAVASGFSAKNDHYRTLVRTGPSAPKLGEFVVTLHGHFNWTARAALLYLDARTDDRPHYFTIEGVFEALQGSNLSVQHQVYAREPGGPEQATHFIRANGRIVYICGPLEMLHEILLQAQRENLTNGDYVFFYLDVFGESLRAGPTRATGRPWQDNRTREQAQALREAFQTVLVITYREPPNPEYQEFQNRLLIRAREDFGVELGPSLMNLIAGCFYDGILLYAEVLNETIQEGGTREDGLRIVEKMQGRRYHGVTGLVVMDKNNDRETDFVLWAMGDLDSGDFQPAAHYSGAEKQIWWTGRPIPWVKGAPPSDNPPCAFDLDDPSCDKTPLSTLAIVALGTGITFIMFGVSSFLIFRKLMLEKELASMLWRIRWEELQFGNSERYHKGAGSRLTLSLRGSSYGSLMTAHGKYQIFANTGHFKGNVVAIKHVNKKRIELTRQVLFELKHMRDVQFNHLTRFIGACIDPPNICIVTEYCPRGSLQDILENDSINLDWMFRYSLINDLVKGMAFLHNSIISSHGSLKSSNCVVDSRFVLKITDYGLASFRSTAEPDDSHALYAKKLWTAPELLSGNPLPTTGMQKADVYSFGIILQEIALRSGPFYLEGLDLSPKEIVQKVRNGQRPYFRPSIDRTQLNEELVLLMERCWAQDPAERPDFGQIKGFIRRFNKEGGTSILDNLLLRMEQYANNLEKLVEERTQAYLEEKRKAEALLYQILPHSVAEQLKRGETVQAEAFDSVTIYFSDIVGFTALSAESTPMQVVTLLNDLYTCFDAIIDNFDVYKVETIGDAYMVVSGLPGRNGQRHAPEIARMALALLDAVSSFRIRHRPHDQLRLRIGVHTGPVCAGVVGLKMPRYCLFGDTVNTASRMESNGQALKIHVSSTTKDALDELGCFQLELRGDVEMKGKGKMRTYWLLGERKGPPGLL
Summary of the method: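 Pilot selectivity screen against hNpr2: HEK293 cGMP-sensor cells are treated with LOPAC1280 compounds, then with hNppC peptide at 1 nM final. The cGMP-driven luminescence change over 20 min at room temperature is the read-out.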

[5] = NS1 protein of Zika virus - qHTS assay to identify small molecule inhibitors in human HEK 293 cells (AID 1347053; active means well fitted curve in the direction sought with a large enough effect; an effect the other way counts as inactive or inconclusive; further: series mostly up to about 46 µM; nearly all actives have a fitted effect of over 55% in size)
Summary of the method: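 Following 20 h seeding, HEK 293 cells took compound, then 1 h later ZIKV MR766 (MOI = 0.5). Incubation ran 24 h at 37 C before TR-FRET detection of NS1; a drop in signal indicates inhibition.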

[6] = biological target: T1, Tyrosine-protein phosphatase non-receptor type substrate 1 (Homo sapiens) + Leukocyte surface antigen CD47 (Homo sapiens) (UniProt P78324+Q08722); assay: CD47-SIRPalpha protein protein interaction - LANCE assay qHTS validation (AID 1347057; active means well fitted curve in the direction sought with a large enough effect in the signal ratio, with a control signal flat, not every such curve was filed as active; the % refers to the signal ratio; further: potency means the concentration at half of the fitted maximal effect)
T1 sequence (P78324 whole entry, looked up): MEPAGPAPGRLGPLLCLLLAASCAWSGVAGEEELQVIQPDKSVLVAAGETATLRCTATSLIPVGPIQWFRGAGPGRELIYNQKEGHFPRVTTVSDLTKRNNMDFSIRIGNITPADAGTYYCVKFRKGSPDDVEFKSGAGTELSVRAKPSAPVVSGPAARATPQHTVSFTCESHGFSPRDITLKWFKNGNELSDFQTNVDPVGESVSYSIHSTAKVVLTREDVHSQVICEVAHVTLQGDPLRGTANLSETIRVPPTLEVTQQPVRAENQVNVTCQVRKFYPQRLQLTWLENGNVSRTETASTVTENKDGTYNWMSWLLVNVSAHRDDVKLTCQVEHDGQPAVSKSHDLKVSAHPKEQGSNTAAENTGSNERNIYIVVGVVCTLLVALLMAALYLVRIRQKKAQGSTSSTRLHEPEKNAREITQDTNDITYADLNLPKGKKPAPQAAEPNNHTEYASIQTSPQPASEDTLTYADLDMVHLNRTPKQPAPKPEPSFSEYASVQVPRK
T1 sequence (Q08722 whole entry, looked up): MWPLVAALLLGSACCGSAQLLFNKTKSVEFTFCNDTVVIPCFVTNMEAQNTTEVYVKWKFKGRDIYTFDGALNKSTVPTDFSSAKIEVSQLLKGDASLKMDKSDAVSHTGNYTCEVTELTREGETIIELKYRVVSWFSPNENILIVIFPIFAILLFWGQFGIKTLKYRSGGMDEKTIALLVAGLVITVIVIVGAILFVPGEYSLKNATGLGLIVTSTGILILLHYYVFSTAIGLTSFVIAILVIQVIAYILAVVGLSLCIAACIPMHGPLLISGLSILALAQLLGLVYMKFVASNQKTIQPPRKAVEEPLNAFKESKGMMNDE
Summary of the method: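 First, His-tagged CD47 and Eu-labelled anti-His antibody met the compound for 30 min; next, site-specifically biotinylated SIRPalpha was added for 30 min; finally streptavidin-APC was added before reading the TR-FRET ratio.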

[7] = biological target: T1, Tyrosine-protein phosphatase non-receptor type substrate 1 (Homo sapiens) + Leukocyte surface antigen CD47 (Homo sapiens); assay: CD47-SIRPalpha protein protein interaction - HTRF assay qHTS validation (AID 1347058; active means well fitted curve in the direction sought with a large enough effect in the signal ratio, not every such curve was filed as active; the % refers to the signal ratio;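 further: recombinant soluble extracellular CD47 with His tag and biotinylated SIRPalpha domains; series mostly up to about 38 µM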)
Summary of the method: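 TR-FRET read (Ch1/Ch2 ratio) of soluble extracellular CD47 and Avi-biotinylated SIRPalpha domains in PBS pH 7.4 with 0.05% IGEPAL; 7-point compound titration. Sequential 30 min room-temperature steps; non-biotinylated SIRPalpha as control inhibitor.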

SMILES	Potency [1]	Potency [2]	Potency [3]	Potency [4]	outcome [5]	Potency [6]	outcome [7]
COC1C(O)C(C)OC(OC2C(CO)O[C@@H](O[C@@H]3CC4CCC5C(CC[C@]6(C)[C@@H](C7=CC(=O)OC7)CC[C@]56O)[C@@]4(C)[C@H](O)C3)C(O)C2O)C1O (stereo partly specified)	544 nM (active)						
NC(N)=NOCC[C@H](N)C(=O)O		inactive	inactive	inactive			
CC[C@H]1CN2CC[C@H]1C[C@@H]2[C@@H](O)c1ccnc2ccc(OC)cc12	inactive						
N[C@@H](Cn1ccc(=O)[nH]c1=O)C(=O)O		inactive	inactive	inactive			
C=CCN1CC[C@]23c4c5ccc(O)c4O[C@@H]2/C(=N/N=C2\CC[C@@]4(O)C6Cc7ccc(O)c8c7[C@@]4(CCN6CC=C)[C@@H]2O8)CC[C@@]3(O)C1C5		inactive	inactive				
CO[C@H]1[C@H](O)[C@H](O[C@H]2CC[C@]3(C)C4CC[C@]5(C)[C@H](C6=CC(=O)OC6)CC[C@]5(O)C4CC[C@@H]3C2)O[C@@H](C)[C@@H]1O (stereo partly specified)	56.3 nM (active)						
NC(Cc1ccc(N(CCCl)CCCl)cc1)C(=O)O (stereo unspecified)		inactive	inactive	inactive			
CCCN(CCC)CCc1c[nH]c2ccc(C(N)=O)cc12		inactive	inactive	inactive			
CN1[C@@H]2CC[C@H]1CC(OC(=O)C1C=Nc3ccccc31)C2 (stereo partly specified)	inactive						
C=CCN1CC[C@]23c4c5ccc(O)c4O[C@H]2/C(=N/NC(=O)c2ccccc2)CC[C@@]3(O)[C@H]1C5		inactive	inactive	inactive			
O=C1CC[C@@]2(O)C3Cc4ccc(O)c5c4C2(CCN3CC2CC2)[C@H]1O5 (stereo partly specified)		inactive	inactive	inactive	inactive	inactive	
CN1CC[C@@]2(C)c3cc(OC(=O)Nc4ccccc4)ccc3N(C)[C@@H]12		inactive	inactive	inactive	inactive	inactive	
CN1CCc2cccc(Cl)c2CC1		inactive	inactive	inactive	inactive	inactive	
CCCN(CCC)C1CCc2cccc(O)c2C1 (stereo unspecified)		inactive	inactive	inactive	inactive	inactive	
C[N+]1(C)CCOC(O)(c2ccc(-c3ccc(C4(O)C[N+](C)(C)CCO4)cc3)cc2)C1 (stereo unspecified)		inactive	inactive	inactive	inactive	inactive	
c1ccc2c(N3CCNCC3)cccc2c1		inactive	inactive	inactive	inactive	inactive	
CC(N)c1cccc(Cl)c1Cl (stereo unspecified)		inactive	inactive	inactive	inactive	inactive	inactive
O=S1(=O)N(CCN2CC=C(c3c[nH]c4cc(F)ccc34)CC2)c2cccc3c2N1CCC3		inactive	inactive	inactive	inactive	inactive	
Cc1cc([C@@H]2CCCN2C)on1		inactive	inactive	inactive	inactive	inactive	
Clc1ccc(N2CC3CCC(C2)N3)nn1		inactive	inactive	inactive	inactive	inactive	
CC(N)[C@H](O)c1ccc(O)c(O)c1 (stereo partly specified)		inactive	inactive	inactive	inactive	inactive	
CC(C)(O)[C@@H]1C2OC(=O)[C@@H]1[C@]1(O)C[C@H]3O[C@]34C(=O)O[C@H]2[C@]14C (tested in a mixture with another compound)		inactive	inactive	inactive	inactive	inactive	
CC(=O)OCC1=C(C(=O)O)N2C(=O)[C@@H](NC(=O)CCC[C@@H](N)C(=O)O)[C@H]2SC1		inactive	inactive	inactive	inactive	4650 nM (active)	
CCCN(CCC)[C@H]1CCc2c(F)ccc(O)c2C1		inactive	inactive	inactive	inactive	inactive	

SMILES	Potency [1]	Potency [2]	Potency [3]	Potency [4]	outcome [5]	Potency [6]	outcome [7]
NCCc1c[nH]c2ccc(C(N)=O)cc12		inactive	inactive	inactive	inactive	inactive	
CN1CCC(c2c[nH]c3ccc(O)cc23)CC1		inactive	inactive	inactive	inactive	inactive	
CP(=O)(O)C1=CCNCC1		inactive	inactive	inactive	inactive	inactive	
NCCc1ccc(S(=O)(=O)F)cc1		inactive	inactive	inactive	inactive	inactive	
O=[N+]([O-])c1ccc2nc(N3CCNCC3)ccc2c1		inactive	inactive	inactive	inactive	inactive	
NCCCP(=O)(O)O		inactive	inactive	inactive	inactive	inactive	
NCC(CP(=O)(O)O)c1ccc(Cl)cc1 (stereo unspecified)		inactive	inactive	inactive	inactive	inactive	
NC(=O)c1cc(N2CC2)c([N+](=O)[O-])cc1[N+](=O)[O-]		inactive	inactive	inactive	inactive	inactive	
CC(N)Cc1c[nH]c2ccc(O)cc12 (stereo unspecified)		inactive	inactive	inactive	inactive	inactive	
COc1ccc2c(c1)C13CCCCC1C(C2)N(C)CC3 (stereo unspecified)		inactive	inactive	inactive	inactive	inactive	
COc1ccc2[nH]c3c(c2c1)CCNC3		inactive	inactive	inactive	inactive	inactive	
NC(Cc1cc(O)c(O)cc1O)C(=O)O (stereo unspecified)		inactive	inactive	inactive	inactive	13100 nM (active)	
CC(=O)NBr		inactive	inactive	inactive	inactive	inactive	
Cc1sc2ccccc2c1CC1=NCCN1		inactive	inactive	inactive	inactive	inactive	
CC12NC(Cc3ccccc31)c1ccccc12 (stereo unspecified)		inactive	inactive	inactive	inactive	inactive	
COc1ccc(CNC(=O)/C=C/c2ccc3[nH]cc(CCN(C)C)c3c2)cc1		inactive	inactive	inactive	inactive	inactive	
O=[N+]([O-])c1cc(O)c(O)c([N+](=O)[O-])c1		inactive	inactive	inactive	inactive	inactive	
COc1ccc2[nH]cc(CCN)c2c1		inactive	inactive	inactive	inactive	inactive	inactive
C[C@H](Cc1ccc2c(c1)OC(C(=O)O)(C(=O)O)O2)NC[C@H](O)c1cccc(Cl)c1		inactive	inactive	inactive	inactive	inactive	
CCOC(=O)c1ncn2c1[C@@H]1CCCN1C(=O)c1cc(OC)ccc1-2		inactive	inactive	inactive	inactive	inactive	
NC(CCCCCP(=O)(O)O)C(=O)O (stereo unspecified)		inactive	inactive	inactive	inactive	inactive	
NNC(N)=O		inactive	inactive	inactive	inactive	inactive	
N=C(N)c1ccc(CS(=O)(=O)F)cc1		inactive	inactive	inactive	inactive	inactive	inactive
CCCN(CCC)CCc1ccc(O)c(O)c1		inactive	inactive	inactive	inactive	inactive	

SMILES	Potency [1]	Potency [2]	Potency [3]	Potency [4]	outcome [5]	Potency [6]	outcome [7]
NC(=O)CI		inactive	inactive	inactive	inactive		inactive
C[C@@H]1O[C@@H](O[C@H]2C[C@@H](O)[C@]3(CO)[C@@H]4C(CC[C@]3(O)C2)[C@@]2(O)CC[C@H]([C@@H]3COC(=O)C3)[C@@]2(C)C[C@H]4O)[C@H](O)[C@H](O)[C@H]1O (stereo partly specified)		inactive	inactive	inactive		inactive	
CCCN(CCC)[C@@H]1CCc2cccc(O)c2C1		inactive		inactive	inactive	inactive	
O=[N+]([O-])/C=C/c1ccc2c(c1)OCO2		1470 nM (active)	2390 nM (active)	1470 nM (active)		inactive	
c1ccc2c(c1)[I+]c1ccccc1-2		4140 nM (active)	3010 nM (active)	927 nM (active)		inactive	
C[N+](C)(C)CC#CCN1CCCC1=O		inactive	inactive	inactive	inactive		inactive
CN1C2CCC1CC(OC(c1ccccc1)c1ccccc1N)C2 (stereo unspecified)		inactive	inactive		inactive	inactive	inactive
OC1CCCCC1N1CCC(c2ccccc2)CC1 (stereo unspecified)		inactive	inactive	inactive	inactive	inactive	inactive
CCCC[N+]1(C)C2CC(OC(=O)[C@H](CO)c3ccccc3)CC1C1OC12 (stereo partly specified)		inactive	inactive	inactive	inactive	inactive	inactive
CCS(=O)(=O)Nc1cccc(C(=C2CCCCC2)c2cnc[nH]2)c1		inactive		inactive	inactive	inactive	
Clc1cc(I)cc(Cl)c1NC1=NCCN1		inactive	inactive	inactive	inactive	inactive	inactive
Cc1[nH]c2ccc(O)cc2c1CCN		inactive	inactive	inactive	inactive	inactive	inactive
N[C@@]1(C(=O)O)CC[C@@H](C(=O)O)C1		inactive		inactive	inactive	inactive	
CCCN1CC[C@@H]2c3cc(O)ccc3CC[C@@H]21		inactive	inactive	inactive	inactive	inactive	inactive
C[C@H](N)CN1CCc2ccc(Br)cc21		inactive		inactive	inactive	inactive	
CC(C)(C)c1cc(C=C(C#N)C#N)cc(C(C)(C)C)c1O		131 nM (active)	301 nM (active)	414 nM (active)		inactive	inactive
CCNC(=O)[C@H]1O[C@@H](n2cnc3c(N)ncnc32)[C@H](O)[C@@H]1O		inactive	inactive	inactive	inactive	inactive	inactive
CCCN(CCC)C1Cc2cc(OC)c(OC)cc2C1		inactive		inactive	inactive	inactive	
CC(C)NP(=O)(NC(C)C)OP(=O)(NC(C)C)NC(C)C		inactive	inactive	inactive	inactive	inactive	inactive
CCn1cnc2c(Nc3cccc(Cl)c3)nc(N[C@@H]3CCCC[C@@H]3N)nc21		inactive	inactive			inactive	
NC(N)=Nc1ccc2[nH]c3c(c2c1)C[C@@]1(O)[C@H]2Cc4ccc(O)c5c4[C@@]1(CCN2CC1CC1)[C@H]3O5		6560 nM (active)	19000 nM (active)		inactive	inactive	
c1ccc2cc(CC3=NCCN3)ccc2c1		inactive	inactive	inactive	inactive	inactive	inactive
